# Reference: PubChem BioAssay (Tox21)
# Records with an inconclusive call do not appear. Entries that show only a call come without a potency. Some compounds were tested as several samples or in several runs, with calls that do not always agree. Active and inactive are the calls of the source. Calls follow the shape of the full dose curve.
# Key:
# [1] = molecular target: Acetylcholinesterase (Homo sapiens) (UniProt P22303); assay: Acetylcholinesterase (AChE) small molecule antagonists: colormetric cell-based qHTS assay (AID 1347395); also: nearly all actives have a fitted effect of over 30% in size; also: potency is read from the fitted curve at half-maximal effect
# Acetylcholinesterase (Homo sapiens), sequence (P22303 whole entry, looked up): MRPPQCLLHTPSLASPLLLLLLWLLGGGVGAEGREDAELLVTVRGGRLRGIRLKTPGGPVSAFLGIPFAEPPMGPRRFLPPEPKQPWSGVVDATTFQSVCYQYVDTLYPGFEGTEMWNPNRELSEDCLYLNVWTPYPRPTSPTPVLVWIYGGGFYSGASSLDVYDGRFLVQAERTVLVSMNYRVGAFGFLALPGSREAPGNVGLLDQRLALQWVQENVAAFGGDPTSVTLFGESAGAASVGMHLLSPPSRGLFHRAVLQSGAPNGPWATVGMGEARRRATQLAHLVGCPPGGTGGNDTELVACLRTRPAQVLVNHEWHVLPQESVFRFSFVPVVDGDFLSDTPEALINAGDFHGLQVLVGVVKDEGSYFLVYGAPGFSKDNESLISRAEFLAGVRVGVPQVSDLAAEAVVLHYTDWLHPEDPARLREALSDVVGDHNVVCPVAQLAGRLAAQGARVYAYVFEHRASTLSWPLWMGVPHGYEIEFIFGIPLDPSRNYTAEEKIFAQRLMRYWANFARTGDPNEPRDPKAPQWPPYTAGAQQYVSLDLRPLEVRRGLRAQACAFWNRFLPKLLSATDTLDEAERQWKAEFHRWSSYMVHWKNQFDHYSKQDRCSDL
# Method in brief: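 Homogeneous whole-cell format. SH-SY5Y cells seeded overnight, dosed with compound (30 min, 37 C, 5% CO2), then given DTNB/acetylthiocholine cocktail for 90 min at 37 C; colorimetric signal.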
# [2] = molecular target: Acetylcholinesterase (Homo sapiens) (UniProt P22303); assay: Acetylcholinesterase (AChE) small molecule antagonists: enzyme-based qHTS assay (AID 1347397); details: Potency: AChE enzyme activity inhibition; outcome: AChE enzyme activity inhibition; also: nearly all actives have a fitted effect of over 55% in size; also: potency is read from the fitted curve at half-maximal effect
# Method in brief: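 Compound or DMSO vehicle was pin-transferred onto recombinant human AChE (50 mU/mL as dispensed) and left 30 min at room temperature. Acetylthiocholine with DTNB then started the reaction, read colorimetrically 10 min later.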
# [3] = molecular target: Acetylcholinesterase (Homo sapiens) (UniProt P22303); assay: Acetylcholinesterase (AChE) small molecule antagonists: fluorescence cell-based qHTS assay (AID 1347398); details: Potency: AChE activity; outcome: AChE activity; also: nearly all actives have a fitted effect of over 50% in size; also: potency is read from the fitted curve at half-maximal effect
# Method in brief: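 Using neuroblastoma SH-SY5Y cells as the enzyme source, test chemicals are preincubated 30 min at 37 C; AChE-driven acetylthiocholine cleavage is then quantified by thiocholine-dependent Thiolite Green fluorescence after 40 min at room temperature.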
# [4] = molecular target: Acetylcholinesterase (Homo sapiens) (UniProt P22303); assay: Acetylcholinesterase (AChE) small molecule antagonists: enzyme-based qHTS assay with human liver microsomes (AID 1347399); details: Potency: qHTS inhibition; outcome: qHTS inhibition; also: nearly all actives have a fitted effect of over 60% in size
# Method in brief: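 Recombinant human AChE (50 mU/mL in the enzyme mix) and human liver microsomes (0.25 mg/mL final) were preincubated with compound and NADPH (0.25 mg/mL final) for 30 min at 37 C. Acetylthiocholine/DTNB was then added; thiocholine was read colorimetrically after 10 min at room temperature.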
SMILES,Potency [1],Potency [2],Potency [3],Potency [4],"activity, negative = inhibition [1]","activity change, negative = inhibition [2]","activity change, negative = inhibition [3]","activity change, negative = inhibition [4]"
O=C1OC2(c3ccccc31)c1ccc(O)c(Br)c1Oc1c2ccc(O)c1Br,inactive,inactive,inactive,inactive,–,–,–,–
O=C(Nc1ccccc1)c1cc(Cl)ccc1O,inactive,inactive,inactive,inactive,–,–,–,–
C/C=C1/CC2C=CC1C2 (stereo not given),inactive,inactive,inactive,inactive,–,–,–,–
C=Cc1ccc(C)cc1,inactive,inactive,inactive,inactive,–,–,–,–
NCCNCCO,inactive,inactive,inactive,inactive,–,–,–,–
O=C(O)CCCCC1CCSS1 (stereo not given),inactive,inactive,inactive,inactive,–,–,–,–
O=C(O)COC(=O)Cc1ccccc1Nc1c(Cl)cccc1Cl,inactive,inactive,inactive,inactive,–,–,–,–
CCCCCCCCCCCCCCCCCBr,–,–,–,–,0.585% [at 23.6 µM] (inactive),1.09% [at 23.6 µM] (inactive),-1.4% [at 23.8 µM] (inactive),-2.26% [at 23.6 µM] (inactive)
CCOc1ccc(N=Nc2ccc(/C=C/c3ccc(N=Nc4ccc(OCC)cc4)cc3S(=O)(=O)O)c(S(=O)(=O)O)c2)cc1,inactive,inactive,inactive,inactive,–,–,–,–
C#CC(O)CCC (stereo not given),inactive,inactive,inactive,inactive,–,–,–,–
c1ccc(CC2=NCCN2)cc1,inactive,inactive,inactive,inactive,–,–,–,–
CC(C)OC(=O)c1cc(C(=O)OC(C)C)cc([N+](=O)[O-])c1,inactive,inactive,inactive,inactive,–,–,–,–
CC(=O)OC/C=C(C)/C=C/C=C(C)/C=C/C1=C(C)CCCC1(C)C,inactive,inactive,inactive,inactive,–,–,–,–
Nc1ccn([C@H]2CC[C@@H](CO)O2)c(=O)n1,inactive,inactive,inactive,inactive,–,–,–,–
CC(CO)Oc1ccccc1 (stereo not given),inactive,inactive,inactive,inactive,–,–,–,–
CCCCCCCCCCCCc1ccc(O)cc1,inactive,63.3 µM (active),inactive,inactive,–,–,–,–
CCCCCCCCCCCCCCCCCCO,inactive,inactive,inactive,inactive,–,–,–,–
CCCCCCC,inactive,inactive,inactive,inactive,–,–,–,–
NCCN1CCNC1=O,inactive,inactive,inactive,inactive,–,–,–,–
C/C=C(\C)C(=O)OCc1ccccc1,inactive,inactive,inactive,inactive,–,–,–,–

SMILES,Potency [1],Potency [2],Potency [3],Potency [4],"activity, negative = inhibition [1]","activity change, negative = inhibition [2]","activity change, negative = inhibition [3]","activity change, negative = inhibition [4]"
O=C(O)O,–,–,–,–,-0.194% [at 10.5 µM] (inactive),0.136% [at 10.5 µM] (inactive),2.47% [at 10.5 µM] (inactive),-6.48% [at 10.5 µM] (inactive)
O=C1CCCc2c(O)cccc21,inactive,inactive,inactive,inactive,–,–,–,–
CCN(Cc1ccccc1)c1ccccc1,inactive,inactive,inactive,inactive,–,–,–,–
COC(=O)c1cccc(C(=O)OC)c1,inactive,inactive,inactive,inactive,–,–,–,–
C=Cc1ccccc1C=C,inactive,inactive,inactive,inactive,–,–,–,–
NS(=O)(=O)c1ccc(N2CCCCS2(=O)=O)cc1,inactive,inactive,inactive,inactive,–,–,–,–
CC(C)(O)C(=O)c1ccccc1,inactive,inactive,inactive,inactive,–,–,–,–
CN(C)C(=S)SC(=S)N(C)C,56.4 µM (active) and inactive,inactive,35.6 µM (active) and inactive,inactive,–,–,–,–
ClC(c1ccccc1)(c1ccccc1)c1ccccc1,inactive,inactive,inactive,inactive,–,–,–,–
CC(=O)NCCO,inactive,inactive,inactive,inactive,–,–,–,–
Nc1c(Cl)cc(Cl)cc1Cl,inactive,inactive,inactive,inactive,–,–,–,–
O=C(c1cc(O)c(O)c(O)c1)c1ccc(O)c(O)c1O,inactive,inactive,inactive,inactive,–,–,–,–
CCOC(=O)Cn1cccc1-c1nc(-c2ccc(OC)cc2)c(-c2ccc(OC)cc2)s1,inactive,inactive,inactive,inactive,–,–,–,–
Cc1cc(NC(=O)C2=C(O)c3ccccc3S(=O)(=O)N2C)no1,inactive,inactive,inactive,inactive,–,–,–,–
CCCCCCCCCCCCCBr,inactive,inactive,inactive,inactive,–,–,–,–
O=C(O)CN(CCN(CC(=O)O)CC(=O)O)CCN(CC(=O)O)CC(=O)O,–,–,–,–,0.969% [at 23.6 µM] (inactive),0.748% [at 23.6 µM] (inactive),7.05% [at 23.8 µM] (inactive),0% [at 23.6 µM] (inactive)
COc1ccc(Cl)cc1C(=O)NCCc1ccc(S(=O)(=O)NC(=O)NC2CCCCC2)cc1,inactive,inactive,inactive,inactive,–,–,–,–
CCOc1ccc(NC(C)=O)cc1N,inactive,inactive,inactive,inactive,–,–,–,–
O=C(OCC(O)CO)c1ccccc1Nc1ccnc2c(C(F)(F)F)cccc12 (stereo not given),inactive,inactive,inactive,inactive,–,–,–,–
CCC[C@H](N[C@@H](C)C(=O)N1[C@H](C(=O)O)C[C@@H]2CCCC[C@@H]21)C(=O)OCC,inactive,inactive,inactive,inactive,–,–,–,–

SMILES,Potency [1],Potency [2],Potency [3],Potency [4],"activity, negative = inhibition [1]","activity change, negative = inhibition [2]","activity change, negative = inhibition [3]","activity change, negative = inhibition [4]"
O=[N+]([O-])c1ccc(NCCO)c(OCCO)c1,inactive,inactive,inactive,inactive,–,–,–,–
Cc1cc2cc3c(C)cc(=O)oc3c(C)c2o1,inactive,inactive,inactive,inactive,–,–,–,–
CCCC(C)=O,inactive,inactive,inactive,inactive,–,–,–,–
CCCCC(=O)N(C)C,inactive,inactive,inactive,inactive,–,–,–,–
Nc1ncnc(Nc2ccccc2)n1,inactive,inactive,inactive,inactive,–,–,–,–
OC1CCCc2ccccc21 (stereo not given),inactive,inactive,inactive,inactive,–,–,–,–
CC1(C)COCN1,inactive,inactive,inactive,inactive,–,–,–,–
CC(C)(C)C(=O)C(=O)O,inactive,inactive,inactive,inactive,–,–,–,–
c1ccc(CCNc2nc(-c3ccccc3)cs2)cc1,inactive,inactive,inactive,inactive,–,–,–,–
N[C@@H](Cc1cc(I)c(Oc2cc(I)c(O)c(I)c2)c(I)c1)C(=O)O,inactive,inactive,inactive,inactive,–,–,–,–
COc1ccc(CCO)cc1,inactive,inactive,inactive,inactive,–,–,–,–
Clc1ccc(Sc2cc(Cl)c(Cl)cc2Cl)cc1,inactive,inactive,inactive,inactive,–,–,–,–
NCc1ccccc1Sc1ccccc1CO,inactive,inactive,inactive,inactive,–,–,–,–
CC(=O)C1=C(C)[C@@H]2C[C@@]3(C1)[C@H](C)CC[C@H]3C2(C)C,inactive,inactive,inactive,inactive,–,–,–,–
C=C(C)C(=O)OCC(C)C,inactive,inactive,inactive,inactive,–,–,–,–
Cc1cc(C)cc(N)c1,inactive,inactive,inactive,inactive,–,–,–,–
C[C@@H](NCCCc1cccc(C(F)(F)F)c1)c1cccc2ccccc12,inactive,inactive,inactive,inactive,–,–,–,–
CCCCC(C)C(=O)O (stereo not given),inactive,inactive,inactive,inactive,–,–,–,–
COC(=O)c1sccc1S(N)(=O)=O,inactive,inactive,inactive,inactive,–,–,–,–
O=C1c2c(O)cccc2Cc2cccc(O)c21,inactive,inactive,inactive,inactive,–,–,–,–
